Results on one sequence are retold here after PMC7862700, “An all-to-all approach to the identification of sequence-specific readers for epigenetic DNA modifications on cytosine”.

Common to all, as to experiment: DAPPL (digital affinity profiling via proximity ligation, sequencing); 10 mM Tris-HCl pH 7.5, 50 mM NaCl, 1 mM DTT, 4% glycerol, room temperature, 30 min; GST-TFs on glutathione beads, 16-mer random dsDNA library, 0.1% formaldehyde crosslink after washing; high values mean tight binding
One assay deals with T1, FLI1 (Homo sapiens, UniProt Q01543 1-452).
T1 sequence: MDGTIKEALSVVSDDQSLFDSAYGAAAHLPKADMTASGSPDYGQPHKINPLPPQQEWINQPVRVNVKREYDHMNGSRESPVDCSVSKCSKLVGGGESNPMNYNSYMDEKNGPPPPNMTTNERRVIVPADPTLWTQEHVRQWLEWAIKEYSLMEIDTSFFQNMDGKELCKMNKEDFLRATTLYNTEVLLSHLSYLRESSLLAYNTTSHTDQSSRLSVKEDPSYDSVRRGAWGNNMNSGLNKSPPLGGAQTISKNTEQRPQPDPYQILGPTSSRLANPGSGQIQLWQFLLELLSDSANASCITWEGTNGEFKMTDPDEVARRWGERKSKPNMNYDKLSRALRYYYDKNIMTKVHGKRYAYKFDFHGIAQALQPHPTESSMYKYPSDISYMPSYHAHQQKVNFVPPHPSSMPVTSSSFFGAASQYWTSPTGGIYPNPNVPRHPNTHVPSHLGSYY
The note with it: protein: recombinant; tags: N-terminal GST; dsDNA, one strand shown. The procedure, abridged: (§1)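 Human transcription factors were made in yeast as GST fusions, captured on glutathione beads and barcoded with DNA. With a tag-only sample included, the pool was incubated with 200 nmole of a random double-stranded 16-mer DNA library in Tris/NaCl/DTT/glycerol buffer at room temperature for 30 min, then crosslinked with 0.1% formaldehyde after washing, ligated by proximity, amplified and sequenced. For binding signal, each hexamer's read frequency for a factor is divided by its frequency for the tag-only sample.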

The next assay has as its target T2, ELK1 (Homo sapiens, UniProt P19419 1-428).
T2 sequence: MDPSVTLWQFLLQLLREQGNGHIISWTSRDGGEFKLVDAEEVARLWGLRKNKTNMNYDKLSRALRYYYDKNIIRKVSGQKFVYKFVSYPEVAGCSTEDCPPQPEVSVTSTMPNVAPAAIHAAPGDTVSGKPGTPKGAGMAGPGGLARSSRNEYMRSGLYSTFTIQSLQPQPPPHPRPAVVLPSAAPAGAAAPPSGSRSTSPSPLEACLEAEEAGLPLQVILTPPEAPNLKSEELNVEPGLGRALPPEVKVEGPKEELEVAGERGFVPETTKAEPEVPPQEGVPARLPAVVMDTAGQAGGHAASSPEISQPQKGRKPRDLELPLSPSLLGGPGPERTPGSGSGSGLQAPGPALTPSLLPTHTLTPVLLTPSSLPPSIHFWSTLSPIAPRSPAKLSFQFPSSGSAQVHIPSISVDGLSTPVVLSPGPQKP
The note with it: protein: recombinant; tags: N-terminal GST; dsDNA, one strand shown. The procedure, abridged:
as §1

For a further assay, the target named is T3, GABPA (Homo sapiens, UniProt Q06546 1-454).
T3 sequence: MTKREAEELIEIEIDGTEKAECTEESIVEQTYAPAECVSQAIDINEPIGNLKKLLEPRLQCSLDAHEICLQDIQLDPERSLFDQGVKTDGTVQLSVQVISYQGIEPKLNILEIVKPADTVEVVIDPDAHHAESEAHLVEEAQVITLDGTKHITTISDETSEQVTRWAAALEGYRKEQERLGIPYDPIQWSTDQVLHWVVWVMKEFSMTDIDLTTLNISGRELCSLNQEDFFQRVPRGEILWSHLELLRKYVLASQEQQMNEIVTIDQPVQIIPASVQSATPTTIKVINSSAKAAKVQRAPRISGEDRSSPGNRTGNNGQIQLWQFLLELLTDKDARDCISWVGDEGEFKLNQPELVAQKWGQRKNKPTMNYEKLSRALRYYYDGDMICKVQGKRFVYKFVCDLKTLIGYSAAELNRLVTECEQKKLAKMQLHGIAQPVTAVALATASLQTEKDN
The following applies: protein: recombinant; tags: N-terminal GST; dsDNA, one strand shown. The procedure, abridged: as §1

A further assay deals with T4, ERG (Homo sapiens, UniProt P11308 1-479).
T4 sequence: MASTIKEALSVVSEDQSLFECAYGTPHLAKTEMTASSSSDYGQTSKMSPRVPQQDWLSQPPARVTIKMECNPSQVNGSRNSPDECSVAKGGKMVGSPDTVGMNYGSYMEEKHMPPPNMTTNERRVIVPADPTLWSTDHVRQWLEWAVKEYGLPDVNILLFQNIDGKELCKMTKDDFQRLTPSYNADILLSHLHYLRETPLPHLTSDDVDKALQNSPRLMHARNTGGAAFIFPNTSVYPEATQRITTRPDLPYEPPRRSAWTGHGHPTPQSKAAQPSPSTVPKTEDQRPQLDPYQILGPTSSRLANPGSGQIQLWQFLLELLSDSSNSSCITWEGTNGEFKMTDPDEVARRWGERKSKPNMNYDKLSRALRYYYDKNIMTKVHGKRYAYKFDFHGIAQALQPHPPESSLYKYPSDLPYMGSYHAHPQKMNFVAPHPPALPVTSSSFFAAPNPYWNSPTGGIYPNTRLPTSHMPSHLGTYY
The following applies: protein: recombinant; tags: N-terminal GST; dsDNA, one strand shown. Put shortly: as §1

Another assay addresses ELF1 (Homo sapiens, UniProt P32519 1-619). The note with it: protein: recombinant; tags: N-terminal GST; dsDNA, one strand shown. The procedure, abridged:
as §1

The target of another assay is T5, EHF (Homo sapiens, UniProt Q9NZC4 1-300).
T5 sequence: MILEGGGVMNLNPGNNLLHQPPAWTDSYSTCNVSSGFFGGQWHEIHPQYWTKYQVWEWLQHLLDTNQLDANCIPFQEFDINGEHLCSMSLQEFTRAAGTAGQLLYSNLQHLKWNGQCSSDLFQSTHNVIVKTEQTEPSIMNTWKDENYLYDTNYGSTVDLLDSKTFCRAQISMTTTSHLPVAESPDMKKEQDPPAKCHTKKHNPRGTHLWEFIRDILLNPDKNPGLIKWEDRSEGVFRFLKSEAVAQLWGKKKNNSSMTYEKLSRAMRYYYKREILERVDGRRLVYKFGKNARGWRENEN
The following applies: protein: recombinant; tags: N-terminal GST; dsDNA, one strand shown. The procedure, abridged:
as §1

For the next assay, the target named is SPI1 (Homo sapiens, UniProt P17947 1-270). The following applies: protein: recombinant; tags: N-terminal GST; dsDNA, one strand shown. The procedure, abridged:
as §1

In the next assay the target is SPIB (Homo sapiens, UniProt Q01892 1-262). The following applies: protein: recombinant; tags: N-terminal GST; dsDNA, one strand shown. The procedure, abridged: as §1
Chain of SPIB (Q01892 whole entry): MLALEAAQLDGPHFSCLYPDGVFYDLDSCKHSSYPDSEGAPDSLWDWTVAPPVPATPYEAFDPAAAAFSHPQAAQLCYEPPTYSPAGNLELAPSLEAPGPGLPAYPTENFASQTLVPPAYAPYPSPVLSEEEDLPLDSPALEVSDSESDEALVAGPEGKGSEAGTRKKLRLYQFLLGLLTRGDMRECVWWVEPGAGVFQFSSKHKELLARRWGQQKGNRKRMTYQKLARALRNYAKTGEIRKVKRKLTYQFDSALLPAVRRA
A further assay addresses T6, ELK3 (Homo sapiens, UniProt P41970 1-407).
T6 sequence: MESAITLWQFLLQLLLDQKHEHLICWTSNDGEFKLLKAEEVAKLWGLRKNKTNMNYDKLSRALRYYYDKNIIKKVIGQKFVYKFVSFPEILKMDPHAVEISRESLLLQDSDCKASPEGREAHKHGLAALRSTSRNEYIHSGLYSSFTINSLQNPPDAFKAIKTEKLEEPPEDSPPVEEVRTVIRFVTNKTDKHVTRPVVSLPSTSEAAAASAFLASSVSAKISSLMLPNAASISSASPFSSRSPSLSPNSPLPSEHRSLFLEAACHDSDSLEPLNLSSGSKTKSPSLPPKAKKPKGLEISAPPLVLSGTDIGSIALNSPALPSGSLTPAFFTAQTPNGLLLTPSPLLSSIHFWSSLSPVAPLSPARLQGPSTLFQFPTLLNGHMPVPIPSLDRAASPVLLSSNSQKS
The note with it: protein: recombinant; tags: N-terminal GST; dsDNA, one strand shown. Put shortly:
as §1

For a further assay, the target named is T7, FEV (Homo sapiens, UniProt Q99581 1-238).
T7 sequence: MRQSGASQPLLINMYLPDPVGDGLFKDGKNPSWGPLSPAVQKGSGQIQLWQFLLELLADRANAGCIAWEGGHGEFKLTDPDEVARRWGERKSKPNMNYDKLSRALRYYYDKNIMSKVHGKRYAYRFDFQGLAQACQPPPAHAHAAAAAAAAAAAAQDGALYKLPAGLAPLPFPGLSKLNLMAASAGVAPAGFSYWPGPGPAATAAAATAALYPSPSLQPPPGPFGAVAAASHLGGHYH
The note with it: protein: recombinant; tags: N-terminal GST; dsDNA, one strand shown. The procedure, abridged: as §1

A further assay deals with ETV5 (Homo sapiens, UniProt P41161 1-510). The note with it: protein: recombinant; tags: N-terminal GST; dsDNA, one strand shown. Put shortly: as §1
Chain of ETV5 (P41161 whole entry): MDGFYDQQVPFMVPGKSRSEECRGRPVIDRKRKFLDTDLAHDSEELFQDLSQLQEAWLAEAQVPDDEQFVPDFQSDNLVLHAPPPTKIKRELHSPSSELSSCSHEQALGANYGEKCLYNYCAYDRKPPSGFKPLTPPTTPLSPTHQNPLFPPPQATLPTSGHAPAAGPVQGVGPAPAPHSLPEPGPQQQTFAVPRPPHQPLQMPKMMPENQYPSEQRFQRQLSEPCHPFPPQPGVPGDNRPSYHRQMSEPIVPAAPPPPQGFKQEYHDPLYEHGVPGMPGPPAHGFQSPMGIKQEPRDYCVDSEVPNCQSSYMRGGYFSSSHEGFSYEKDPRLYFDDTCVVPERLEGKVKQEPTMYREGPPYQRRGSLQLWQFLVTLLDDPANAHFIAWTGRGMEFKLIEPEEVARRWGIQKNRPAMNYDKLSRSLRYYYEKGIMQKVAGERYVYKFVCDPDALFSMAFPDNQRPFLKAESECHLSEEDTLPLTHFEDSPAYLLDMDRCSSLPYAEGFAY
In a further assay the target is HSF1 (Homo sapiens, UniProt Q00613 1-529). The note with it: protein: recombinant; tags: N-terminal GST; chain copies: 3; dsDNA, one strand shown. Put shortly:
as §1

Another assay concerns the target T8, SPIC (Homo sapiens, UniProt Q8N5J4 1-248).
T8 sequence: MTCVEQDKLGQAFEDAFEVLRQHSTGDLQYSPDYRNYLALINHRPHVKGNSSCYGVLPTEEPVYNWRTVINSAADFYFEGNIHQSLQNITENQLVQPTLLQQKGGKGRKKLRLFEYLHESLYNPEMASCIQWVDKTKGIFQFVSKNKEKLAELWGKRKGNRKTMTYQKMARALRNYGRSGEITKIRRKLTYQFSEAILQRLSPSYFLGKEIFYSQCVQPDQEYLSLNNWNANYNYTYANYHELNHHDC
The note with it: protein: recombinant; tags: N-terminal GST; dsDNA, one strand shown. Put shortly:
as §1

The target of a further assay is ELF4 (Homo sapiens, UniProt Q99607 1-663). The following applies: protein: recombinant; tags: N-terminal GST; dsDNA, one strand shown. The procedure, abridged:
as §1

In a further assay the target is T9, ELK4 (Homo sapiens, UniProt P28324-2 1-405).
T9 sequence: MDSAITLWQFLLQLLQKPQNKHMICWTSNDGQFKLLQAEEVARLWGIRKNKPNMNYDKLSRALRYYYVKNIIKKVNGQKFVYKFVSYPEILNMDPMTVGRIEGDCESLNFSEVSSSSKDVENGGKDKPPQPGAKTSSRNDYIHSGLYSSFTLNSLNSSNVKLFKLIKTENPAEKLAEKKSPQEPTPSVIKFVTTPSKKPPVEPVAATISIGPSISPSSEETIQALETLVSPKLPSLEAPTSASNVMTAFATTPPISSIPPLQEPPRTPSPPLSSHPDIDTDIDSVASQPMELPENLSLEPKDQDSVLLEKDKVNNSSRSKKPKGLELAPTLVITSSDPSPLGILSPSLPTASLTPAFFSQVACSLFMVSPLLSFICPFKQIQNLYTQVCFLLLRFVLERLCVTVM
The following applies: protein: recombinant; tags: N-terminal GST; dsDNA, one strand shown. Put shortly:
as §1

The next assay has as its target T10, ETV2 (Homo sapiens, UniProt O00321 1-342).
T10 sequence: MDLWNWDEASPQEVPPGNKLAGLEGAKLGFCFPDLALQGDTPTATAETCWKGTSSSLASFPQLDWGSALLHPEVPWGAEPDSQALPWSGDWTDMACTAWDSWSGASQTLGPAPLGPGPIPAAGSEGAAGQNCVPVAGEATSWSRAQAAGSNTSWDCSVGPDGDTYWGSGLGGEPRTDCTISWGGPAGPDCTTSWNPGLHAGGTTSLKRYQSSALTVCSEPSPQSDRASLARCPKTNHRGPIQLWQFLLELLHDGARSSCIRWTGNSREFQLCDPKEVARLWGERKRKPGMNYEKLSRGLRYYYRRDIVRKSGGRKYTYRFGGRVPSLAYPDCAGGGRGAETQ
The following applies: protein: recombinant; tags: N-terminal GST; dsDNA, one strand shown. The procedure, abridged: as §1

The next assay concerns the target T11, ELF3 (Homo sapiens, UniProt P78545 1-371).
T11 sequence: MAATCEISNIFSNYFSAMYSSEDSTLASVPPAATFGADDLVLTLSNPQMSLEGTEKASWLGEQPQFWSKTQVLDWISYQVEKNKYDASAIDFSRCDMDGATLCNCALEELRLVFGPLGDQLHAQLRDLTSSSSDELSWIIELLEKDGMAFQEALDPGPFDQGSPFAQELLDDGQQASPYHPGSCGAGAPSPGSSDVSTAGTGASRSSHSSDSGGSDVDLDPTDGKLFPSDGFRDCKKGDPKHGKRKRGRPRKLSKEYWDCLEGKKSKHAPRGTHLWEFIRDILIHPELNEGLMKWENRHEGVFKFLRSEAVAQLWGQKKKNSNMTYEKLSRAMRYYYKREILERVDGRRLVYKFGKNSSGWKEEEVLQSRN
The note with it: protein: recombinant; tags: N-terminal GST; dsDNA, one strand shown. The procedure, abridged: as §1

Another assay concerns the target CRX (Homo sapiens, UniProt O43186 1-299). The following applies: protein: recombinant; tags: N-terminal GST; dsDNA, one strand shown. Put shortly:
as §1

The target in a further assay is ETV1 (Homo sapiens, UniProt P50549 1-477). The note with it: protein: recombinant; tags: N-terminal GST; dsDNA, one strand shown. The procedure, abridged:
as §1

Chain of HSF1 (Q00613 whole entry): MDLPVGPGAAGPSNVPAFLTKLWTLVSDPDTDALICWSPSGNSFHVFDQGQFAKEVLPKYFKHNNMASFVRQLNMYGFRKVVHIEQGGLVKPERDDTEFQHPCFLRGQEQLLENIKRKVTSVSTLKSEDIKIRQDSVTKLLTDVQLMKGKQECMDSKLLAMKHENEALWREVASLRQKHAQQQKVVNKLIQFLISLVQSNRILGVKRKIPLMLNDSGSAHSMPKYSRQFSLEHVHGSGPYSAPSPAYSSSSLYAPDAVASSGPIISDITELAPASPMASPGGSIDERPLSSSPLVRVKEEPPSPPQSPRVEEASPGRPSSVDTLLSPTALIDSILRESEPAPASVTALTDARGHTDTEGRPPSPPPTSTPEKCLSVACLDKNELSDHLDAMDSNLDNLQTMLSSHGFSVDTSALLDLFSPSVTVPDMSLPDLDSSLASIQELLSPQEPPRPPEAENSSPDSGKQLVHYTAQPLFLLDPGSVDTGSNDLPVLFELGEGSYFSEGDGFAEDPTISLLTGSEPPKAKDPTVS
Chain of CRX (O43186 whole entry): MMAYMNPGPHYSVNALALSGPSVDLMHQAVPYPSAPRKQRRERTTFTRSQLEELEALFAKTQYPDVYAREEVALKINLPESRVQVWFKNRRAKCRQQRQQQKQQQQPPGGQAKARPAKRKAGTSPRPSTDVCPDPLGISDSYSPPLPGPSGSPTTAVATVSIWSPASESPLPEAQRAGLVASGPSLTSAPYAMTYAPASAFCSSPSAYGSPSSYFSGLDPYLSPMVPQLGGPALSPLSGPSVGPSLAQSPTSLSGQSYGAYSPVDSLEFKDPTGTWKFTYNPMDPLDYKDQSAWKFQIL
Chain of ELF4 (Q99607 whole entry): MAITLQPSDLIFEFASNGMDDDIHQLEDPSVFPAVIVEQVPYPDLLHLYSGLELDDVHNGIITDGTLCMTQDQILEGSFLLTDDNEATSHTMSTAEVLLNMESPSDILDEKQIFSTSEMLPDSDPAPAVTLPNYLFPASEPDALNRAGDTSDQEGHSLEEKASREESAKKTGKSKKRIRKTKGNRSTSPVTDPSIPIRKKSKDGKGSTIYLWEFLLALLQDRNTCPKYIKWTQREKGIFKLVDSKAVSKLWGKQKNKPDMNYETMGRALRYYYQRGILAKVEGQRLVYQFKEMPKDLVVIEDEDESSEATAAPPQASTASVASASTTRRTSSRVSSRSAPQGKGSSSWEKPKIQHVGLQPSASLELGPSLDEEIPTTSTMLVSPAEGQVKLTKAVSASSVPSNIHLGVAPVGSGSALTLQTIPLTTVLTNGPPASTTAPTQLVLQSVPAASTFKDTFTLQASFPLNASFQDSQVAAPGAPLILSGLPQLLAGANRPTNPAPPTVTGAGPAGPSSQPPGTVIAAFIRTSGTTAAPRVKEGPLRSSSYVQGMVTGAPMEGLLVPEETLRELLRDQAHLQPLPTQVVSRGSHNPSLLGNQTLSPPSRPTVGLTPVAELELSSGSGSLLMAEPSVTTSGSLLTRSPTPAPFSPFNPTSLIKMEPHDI
Chain of ETV1 (P50549 whole entry): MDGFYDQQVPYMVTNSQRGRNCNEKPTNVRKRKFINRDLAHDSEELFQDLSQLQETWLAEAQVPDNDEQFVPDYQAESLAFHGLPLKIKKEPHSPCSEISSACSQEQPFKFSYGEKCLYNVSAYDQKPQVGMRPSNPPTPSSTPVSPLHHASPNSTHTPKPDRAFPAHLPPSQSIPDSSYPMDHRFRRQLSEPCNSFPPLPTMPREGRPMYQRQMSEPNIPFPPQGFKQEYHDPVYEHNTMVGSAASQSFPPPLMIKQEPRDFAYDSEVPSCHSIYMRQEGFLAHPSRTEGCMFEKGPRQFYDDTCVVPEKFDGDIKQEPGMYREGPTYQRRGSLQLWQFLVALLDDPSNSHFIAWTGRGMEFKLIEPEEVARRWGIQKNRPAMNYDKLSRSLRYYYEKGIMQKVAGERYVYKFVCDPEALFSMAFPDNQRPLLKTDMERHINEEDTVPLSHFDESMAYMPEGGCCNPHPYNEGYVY
Chain of ELF1 (P32519 whole entry): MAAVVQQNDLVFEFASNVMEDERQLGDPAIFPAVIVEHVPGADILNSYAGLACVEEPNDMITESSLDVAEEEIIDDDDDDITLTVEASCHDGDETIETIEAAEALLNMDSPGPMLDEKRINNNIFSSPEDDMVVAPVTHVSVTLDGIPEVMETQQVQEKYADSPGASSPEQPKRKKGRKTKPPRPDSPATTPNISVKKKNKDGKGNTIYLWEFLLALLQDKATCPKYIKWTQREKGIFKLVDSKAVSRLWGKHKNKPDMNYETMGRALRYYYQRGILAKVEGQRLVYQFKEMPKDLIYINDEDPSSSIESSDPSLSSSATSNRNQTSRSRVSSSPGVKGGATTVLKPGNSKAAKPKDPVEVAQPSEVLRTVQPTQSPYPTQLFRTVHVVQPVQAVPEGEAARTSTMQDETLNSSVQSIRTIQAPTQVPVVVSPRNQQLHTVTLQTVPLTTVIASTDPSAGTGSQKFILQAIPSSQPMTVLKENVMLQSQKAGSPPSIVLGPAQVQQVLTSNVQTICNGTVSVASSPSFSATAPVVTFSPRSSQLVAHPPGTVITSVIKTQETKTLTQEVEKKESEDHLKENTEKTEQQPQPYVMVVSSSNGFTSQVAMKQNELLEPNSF

On to TCCCTG, for which the binding signal is 1.28 fold enrichment (6-mer frequency, TF over GST control) with FLI1; 1.25 fold enrichment (6-mer frequency, TF over GST control) in the assay with ELK1; 1.36 fold enrichment (6-mer frequency, TF over GST control) with GABPA; 1.28 fold enrichment (6-mer frequency, TF over GST control) in the assay with ERG; 1.32 fold enrichment (6-mer frequency, TF over GST control) in the assay with ELF1; 1.33 fold enrichment (6-mer frequency, TF over GST control) with EHF. Also, the binding signal was 1.29 fold enrichment (6-mer frequency, TF over GST control) in the assay with SPI1; 1.35 fold enrichment (6-mer frequency, TF over GST control) with SPIB; 1.14 fold enrichment (6-mer frequency, TF over GST control) with ELK3; 1.28 fold enrichment (6-mer frequency, TF over GST control) with FEV; 1.35 fold enrichment (6-mer frequency, TF over GST control) with ETV5; 1.24 fold enrichment (6-mer frequency, TF over GST control) with HSF1. Moreover, the binding signal was 1.38 fold enrichment (6-mer frequency, TF over GST control) in the assay with SPIC; 1.31 fold enrichment (6-mer frequency, TF over GST control) in the assay with ELF4; 1.19 fold enrichment (6-mer frequency, TF over GST control) with ELK4; 1.38 fold enrichment (6-mer frequency, TF over GST control) in the assay with ETV2; 1.2 fold enrichment (6-mer frequency, TF over GST control) with ELF3; 1.3 fold enrichment (6-mer frequency, TF over GST control) with CRX. Moreover, the binding signal with ETV1 was 1.35 fold enrichment (6-mer frequency, TF over GST control).
